Most compounds without a hit are left out; they make up all but 9.3% or so of the library.
Rab9 prom act: qHTS Assay for Rab9 Promoter Activators; Huh7 Rab9 promoter-luciferase reporter, luminescence, 24 h; Potency, µM (titrated, usually from 9.22 µM), without a hit: at the top dose activation, negative = inhibition, usual class: activators; 320,000 tested, 2.8% active; also: % of control where 0% means no effect; nearly all actives have a fitted effect of over 60% in size
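Quantitative HTS format; Huh7 Rab9-luciferase reporter cells (1500/well) receive compound 2 h post-plating, incubate 24 h at 37 °C, then get luciferase reagent for 10 min before luminescence reading.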
FLuc modulator: qHTS profiling assay for firefly luciferase inhibitor/activator using purifed enzyme and Km concentrations of substrates (counterscreen for miR-21 project); 360,000 tested, 6.9% active; Luciferin 4-monooxygenase (Photinus pyralis), P08659; AID 588342, 2011; purified FLuc, Km substrates, luminescence inhibition; Potency, µM (doses to about 57.5 µM), for the others: at the top dose activity change, negative = inhibition, most hits filed as inhibitors;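 also: plate controls were vehicle for no effect and reference inhibitor for full effect; nearly all actives have a fitted effect of over 55% in size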
Target sequence (P08659 whole entry, looked up): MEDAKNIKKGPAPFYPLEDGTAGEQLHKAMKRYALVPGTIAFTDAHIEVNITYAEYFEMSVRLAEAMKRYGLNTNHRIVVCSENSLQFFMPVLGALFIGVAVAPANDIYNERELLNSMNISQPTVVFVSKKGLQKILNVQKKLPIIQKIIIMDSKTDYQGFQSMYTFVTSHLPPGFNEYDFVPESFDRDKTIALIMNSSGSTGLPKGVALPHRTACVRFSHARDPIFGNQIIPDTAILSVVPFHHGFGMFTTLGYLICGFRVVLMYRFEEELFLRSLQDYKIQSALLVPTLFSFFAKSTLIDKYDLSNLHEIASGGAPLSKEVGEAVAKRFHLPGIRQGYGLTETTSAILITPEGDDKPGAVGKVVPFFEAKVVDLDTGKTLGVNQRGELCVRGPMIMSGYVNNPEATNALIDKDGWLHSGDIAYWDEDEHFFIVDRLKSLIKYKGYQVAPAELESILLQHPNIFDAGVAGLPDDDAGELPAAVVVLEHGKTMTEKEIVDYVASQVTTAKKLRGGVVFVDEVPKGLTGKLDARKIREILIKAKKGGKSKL
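Purified P. pyralis luciferase, 10 nM final, with Km-level 10 uM D-luciferin and 10 uM ATP in 50 mM Tris acetate pH 7.5, 10 mM Mg acetate, 0.01% Tween-20, 0.05% BSA; 6-point qHTS titration about 60 µM downward; luminescence read.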
NPC1 prom act: qHTS Assay for NPC1 Promoter Activators; Huh7 NPC1 promoter luciferase reporter, 24 h; Potency, µM (titrated, usually from 9.22 µM), for inactives: top-dose activation, most hits filed as activators; 320,000 tested, 2.4% active; AID 485313, 2010; also: % of control where 0% means no effect; nearly all actives have a fitted effect of over 60% in size
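In 1536-well qHTS, Huh7 cells harboring an NPC1 promoter–luciferase construct received compound for 24 h; activation was quantified by luminescence following luciferase reagent addition.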
SMN2 splice enh: qHTS Assay for Enhancers of SMN2 Splice Variant Expression; HEK293 SMN2-luciferase splicing reporter, luminescence, 30-36 h; Potency, µM (highest dose often 46.1 µM), for the others: top-dose activity change, positive = activation, usual class: activators; 210,000 tested, 2.8% active; also: % of control where 0% means no effect; nearly all actives have a fitted effect of over 55% in size
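HEK293 cells carry an SMN2 minigene-luciferase reporter in which exon 7 inclusion puts luciferase in frame. Cells were seeded at 2000 cells/well, attached for 10-12 hours, then exposed to compounds for 30-36 hours at 37C before ONE-Glo luminescence.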
ELG1 genotoxic: qHTS screen for small molecules that induce genotoxicity in human embryonic kidney (HEK293T) cells expressing luciferase-tagged ELG1; Potency, µM (top dose mostly 46 µM), without a hit: at the highest dose activity change, positive = activation, actives largely listed as activators; HEK293T ELG1-luciferase reporter, luminescence, 16 h; 330,000 tested, 1.3% active; also: % of control where 0% means no effect; nearly all actives have a fitted effect of over 60% in size
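Luminescence read-out: rising ELG1-luciferase signal, reflecting elevated ELG1 protein under genetic stress, flags genotoxic compounds. Cells were treated for 16 hr at 37 °C before ONE-Glo detection.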
ELG1 repair inh: qHTS screen for small molecules that inhibit ELG1-dependent DNA repair in human embryonic kidney (HEK293T) cells expressing luciferase-tagged ELG1; HEK293T ELG1-luciferase reporter, luminescence, 16 h; DNA damage induced by 5-fluorouridine; Potency, µM (series often up to 46.1 µM), for inactives: top-dose activity change, negative = inhibition, usual class: inhibitors; 330,000 tested, 2.3% active; also: % is scaled to controls: 0 for no effect and ±100 for the full control effect; nearly all actives have a fitted effect of over 55% in size
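HEK293T cells expressing luciferase-tagged ELG1 (2,000/well) received 5-Fluorouridine plus compound or DMSO for 16 hr at 37 °C. Luciferase was read by ONE-Glo luminescence after 30 min at room temperature.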
* = called active by the depositor; ? = inconclusive; . = no result shown; [ ] = remark or other dose. Calls follow the shape of the dose curve; as a rule, active = well fitted curve in the direction sought with a large enough effect; inconclusive = small, poorly fitted or top-dose-only effect, or another doubt; inactive = no such curve, though single readings can be large; an effect the other way counts as inactive or inconclusive. Potency is read from the fitted curve at half-maximal effect.

SMILES | Rab9 prom act | FLuc modulator | NPC1 prom act | SMN2 splice enh | ELG1 genotoxic | ELG1 repair inh
CN(C)/C=N/c1ncc(C(=O)c2ccccc2)s1 | 3.2µM* | 15µM* | 2.8µM* | 14µM* | 9.2µM* | ?
COc1ccc(CCNC(=O)CSc2ccc(NC(C)=O)cc2)cc1OC | 0% | -2% | -3% | . | -1% | 8%
COc1ccc(NC(=O)C2CCCN(c3ncccn3)C2)cc1 (stereo unspecified) | 2.8µM* | 17µM* | ? | . | ? | ?
COc1ccc2nc(NC(=O)c3cccnc3SC)sc2c1 | ? | 5.4µM* | ? | ? | ? | ?
Cc1ccc(N(CC(=O)NCC2CCCO2)C(=O)CCC(=O)Nc2ccccn2)cc1 (stereo unspecified) | 0% | 1% | -3% | -14% | -26% | 14%
CCOC(=O)c1cnc(SCC(=O)c2ccccc2)nc1N | 1.6µM* | 2.1µM* | 3.2µM* | 13µM* | 21µM* | ?
CCCn1c(=O)c2sccc2n2c(CCCC(=O)NCc3ccccc3)nnc12 | . | -4% | . | . | . | .
Cc1cc(N2CCN(C(=O)c3ccco3)CC2)n2ncnc2n1 | 1% | -2% | -2% | 7% | 3% | 11%
O=C(COc1ccc2ccc(=O)oc2c1)NC1CCS(=O)(=O)C1 (stereo unspecified) | . | . | . | . | 3% | 3%
COCCCNC(=S)Nc1ccc2c(c1)OCCO2 | 28% | ? | 9% | 29% | 11% | ?
O=C(CN(C(=O)CSc1nc2ccccc2o1)c1ccccc1F)NC1CCCCC1 | 2% | 3% | 0% | 9% | -5% | -9%
N#C/C(=C\c1ccc2c(c1)OCCO2)C(=O)Nc1ccc(C(=O)O)cc1 | 15%[1.84 µM] | 0.34µM* | 21% | . | ? | ?
COc1ccc(Cn2nnc(C(=O)Nc3ccc4c(c3)OCCO4)c2N)cc1Br | 13% | 21µM* | -2% | . | 10% | ?
O=S(=O)(c1ccccc1)N1CCC[C@@]2(CCN(C(c3ccccc3)c3ccccc3)C2)C1 | . | . | . | -7% | . | .
C=CCNC(=O)c1ccc(-c2nc(-c3ccc(Cl)cc3Cl)cs2)cc1 | 8% | -5% | 5% | 4.5µM* | 2% | 13%
COc1ccccc1Oc1coc2cc(OCC(N)=O)ccc2c1=O | 1% | 0% | 1% | . | 0% | 2%
O=S(=O)(N1CCOCC1)n1nnc2ccccc21 | -4% | 0% | 0% | -21% | -1% | 14%
Cc1cccc(Nc2nc3c(s2)CCCC3)c1 | 3.5µM* | 4.8µM* | ? | 28%[1.84 µM] | ? | ?
COc1cc(NC(=O)c2ccc(N)nc2)cc(C(=O)Nc2cccc(C(F)(F)F)c2)c1 | 3% | 7.6µM* | 2% | . | 7% | ?
O=C(N/N=C/c1ccc([N+](=O)[O-])o1)c1sc2ccccc2c1Cl | 0% | 3% | -7% | . | -9% | ?
COC(=O)c1ccc(C(=O)OC)c(NC(=O)Nc2ccc3c(c2)OCO3)c1 | ? | 21µM* | ? | ? | 15µM* | ?
C/C(CC(=O)Nc1ccc(Cl)c(C(F)(F)F)c1)=N\NC(=O)c1ccccc1O | -1% | 17µM* | 1% | 10%[1.84 µM] | -6% | -11%
CCCCNC(=O)Nc1nc2ccc(CC)cc2s1 | ? | 6.7µM* | ? | ? | ? | ?
CC1CCC(NC(=O)c2ccc(NS(=O)(=O)c3ccc4[nH]c(=O)[nH]c4c3)cc2)CC1 (stereo unspecified) | ? | ? | ? | . | 18µM* | ?
CCSc1nnc(NC(=O)/C=C/c2ccco2)s1 | 4µM* | -8% | ? | 11µM* | ? | ?
SMILES | Rab9 prom act | FLuc modulator | NPC1 prom act | SMN2 splice enh | ELG1 genotoxic | ELG1 repair inh
CS(=O)(=O)Oc1ccc2c(c1)O/C(=C\c1cccc([N+](=O)[O-])c1)C2=O | -1% | -3% | 3% | . | -1% | 18µM*
Brc1ccccc1OCCCOc1cccc2cccnc12 | 4µM* | 11µM* | ? | . | ? | ?
CC(C)Cc1nc2oc3c(NCc4cccnc4)ncnc3c2c2c1CCC2 | 1% | -1% | -13% | 9% | 2% | ?
COc1ccc(CCC(=O)Nc2ccc(OC)c(S(=O)(=O)N3CCCCC3)c2)cc1OC | -8% | 4% | -1% | . | -3% | ?
O=[N+]([O-])c1ccc(NCCCNS(=O)(=O)c2ccc(Cl)cc2)c(Cl)c1 | -5% | -1% | 1% | -17% | -10% | -27%
N#C/C(=C\c1ccc2c(c1)OCCO2)C(=O)NC1CCCCC1 | 5% | 4.8µM* | -3% | . | ? | ?
COc1ccc(C2CC(c3ccccc3)=NN2C(=O)CSc2ncccn2)cc1 (stereo unspecified) | -9% | 1% | -10% | -59% | -2% | -2%
N/C(Cc1nc(-c2ccc(Br)cc2)cs1)=N\O | ? | ? | 21% | . | 1% | -14%
CCCCNC(=O)c1cc(Sc2ccc(OCC)cc2)nc2ccccc12 | . | 1% | . | . | . | .
Cc1nc2ncccn2c1-c1csc(NCc2ccco2)n1 | -8% | -16% | 0% | -24% | 16% | ?
CC(=O)c1cccc(NC(=O)Nc2csc3c2CCCC3)c1 | 2% | 17µM* | -1% | . | -7% | 0%
COc1ccc(NC(=O)CSc2n[nH]c(-c3ccncc3)n2)cc1Cl | . | . | . | . | 10% | 10%
Cn1c(=O)c2c(nc(CN3CCN(c4ccccc4)CC3)n2Cc2ccccc2Cl)n(C)c1=O | 11% | 3% | -8% | -13% | 0% | ?
Cc1cc(C(=O)CN2C(=O)NC3(CCCCCC3)C2=O)c(C)n1C | ? | ? | 25% | . | 9% | ?
CC(C)(C)C(=O)Nc1nc2c(s1)CN(Cc1ccccc1)CC2 | 3.2µM* | ? | ? | ? | ? | ?
CCC(C)NS(=O)(=O)c1ccc(NS(=O)(=O)c2ccccc2[N+](=O)[O-])cc1 (stereo unspecified) | -13% | -10% | 0% | . | -1% | -2%
Cc1ccc2cccc(N=Cc3c(C)[nH]n(-c4ccccc4)c3=O)c2n1 | -4% | 17µM* | 1% | . | ? | -1%

From PubChem
